Shown are actives, neighbours in structure and some others; about 1.7% of the full set was active somewhere.
H9c2 TAG inh – inhibitors of triacylglycerol accumulation. H9c2 cells, Nile Red lipid (TAG) fluorescence; cells loaded with 200 µM oleic acid. inhibition, % at 12.5 µM. 230,000 tested, 0.66% active;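 active = pattern-corrected inhibition of lipid staining of at least 50% with the nuclear-stain viability signal not falling by more than 50%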
CHT block – human CHT choline transport inhibition. Q9GZV3. CHT-expressing cells, membrane potential dye, choline response; stronger effect = lower value. B-score at 10 µM. 310,000 tested, 0.86% active. AID 488975;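 active = B-score over 3 SD under the library average, and starting fluorescence ratio not unusually high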;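 note: choline stimulus applied at its EC90 after an EC20 pre-addition; B-score computed on integrated fluorescence ratio after choline addition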
Target sequence (Q9GZV3 whole entry, looked up): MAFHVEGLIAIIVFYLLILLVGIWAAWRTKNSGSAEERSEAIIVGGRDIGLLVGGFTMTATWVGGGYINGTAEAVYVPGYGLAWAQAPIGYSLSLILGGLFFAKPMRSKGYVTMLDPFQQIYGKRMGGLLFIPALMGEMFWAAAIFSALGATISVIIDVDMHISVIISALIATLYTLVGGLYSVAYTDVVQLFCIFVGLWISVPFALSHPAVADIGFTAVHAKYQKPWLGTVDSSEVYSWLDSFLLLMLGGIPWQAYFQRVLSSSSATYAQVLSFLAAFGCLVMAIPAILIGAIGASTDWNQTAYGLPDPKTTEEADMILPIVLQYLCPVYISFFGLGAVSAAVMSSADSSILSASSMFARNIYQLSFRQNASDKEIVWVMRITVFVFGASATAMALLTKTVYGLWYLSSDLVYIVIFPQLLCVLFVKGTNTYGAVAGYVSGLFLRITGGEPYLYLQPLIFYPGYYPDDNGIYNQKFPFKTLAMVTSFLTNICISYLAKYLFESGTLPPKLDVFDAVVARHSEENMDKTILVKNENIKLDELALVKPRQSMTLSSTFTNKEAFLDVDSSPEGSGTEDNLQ
MIN6 prolif – induces beta-cell replication in MIN6 cells | MIN6 cells proliferation, ATPlite luminescence, 48 h; cells starved in 0.2% serum; 100% = growth in 10% serum | proliferation, % at 10 µM | 330,000 tested, 0.29% active;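 active = compounds whose signal lies at least 3.5 SD above the mean of all wells on their plate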
CHT PAM – human CHT allosteric activation; CHT-expressing cells, membrane potential dye, choline EC20; stronger effect = higher value; LV-AA mutant CHT in HEK293 cells; Q9GZV3; 310,000 tested, 0.49% active; B-score at 10 µM;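 active = initial fluorescence not abnormally high and integrated response B-score, plate-corrected, over 3 SD above library mean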
CHT act confirm – human CHT activation, confirmatory screen | shares compounds with CHT PAM | CHT-expressing cells, membrane potential dye fluorescence (FDSS); % of choline EC20–EC90 response window; HEK293 expressing CHT LV-AA mutant; choline added at its EC20 | activation, % at 10 µM | 2,500 tested, 91% active | AID 504833;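 active = primary screen active, with duplicate mean activation above negative control mean plus 3 SD, cut at about 11% in these data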
HEK293 MP dye – counter-screen for CHT activators: effect in parental HEK293 cells. AID 623908. shares compounds with CHT PAM. membrane potential dye fluorescence (FDSS); measured after EC20 choline addition. ratio readout change at 10 µM, hits read low. 2,500 tested, 62% active;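 active = duplicate-averaged ratio beyond 3 SD from buffer wells, up or down, though filed actives are nearly all decreases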
Hits are given with their value; n = inactive; x = no result given.

SMILES | H9c2 TAG inh | CHT block | MIN6 prolif | CHT PAM | CHT act confirm | HEK293 MP dye
N#C/C(=N\Nc1ccccc1Cl)C(=O)c1ccccc1 | n | n | n | n | x | x
CC(NCc1cc(Br)ccc1OCC(N)=O)C12CC3CC(CC(C3)C1)C2 (centres undefined) | n | n | n | 11 | 23 | n
COc1ccc(-c2csc(NC(=O)c3ccc(C(C)(C)C)cc3)c2C(=O)O)cc1 | x | n | n | n | x | x
CCN(c1cccc(C)c1)S(=O)(=O)c1ccc2c(c1)N(C(C)=O)CCS2 | x | n | n | n | x | x
O=C(COC(=O)C1CCN(c2ccc(C(F)(F)F)cn2)CC1)NC1CCCCC1 | n | n | n | n | n | n
C[n+]1cn(Cc2cc(Cl)ccc2OC(F)F)c2ccccc21 | x | n | n | 7.3 | 54 | n
O=C(O)/C=C/c1ccc([N+](=O)[O-])o1 | n | n | n | n | x | x
CN(C(=O)c1cccc(C#CC(C)(C)O)c1)C1CCCN(Cc2ccccc2F)C1 (centres undefined) | n | n | n | n | x | x
CCCCCCCCCCOC(=O)Cn1c(COc2ccccc2OC)[n+](C)c2ccccc21 | x | n | n | 19.3 | 91.0 | -37.4
NNC(=O)c1ccc(Cn2cccn2)o1 | n | n | n | n | x | x
CC(=O)c1cnc2ncnn2c1C | n | n | n | n | x | x
c1ccc(CN2CCC(Nc3nc(-c4cccs4)nc4ccccc34)CC2)cc1 | n | n | n | n | 23 | -48
N#CCC(=O)N/N=C/c1cc(-c2ccccc2)n(-c2ccc(Cl)cc2)c1-c1ccccc1 | x | n | n | n | x | x
CC(C)(C)NC(=O)N1CCN(c2nc(-c3ccccc3)ns2)CC1 | n | n | n | n | x | x
CN(C)C(/C=C/Nc1ccc(C#N)cc1)=C(C#N)C#N | x | n | n | n | x | x
O=c1oc2ccccc2cc1-c1cn2cccnc2n1 | n | n | n | n | 20 | -33
Cn1c(=O)c(=O)n(C)c2cc(S(=O)(=O)N3CCC(N4CCCCC4)CC3)ccc21 | x | n | n | 10.4 | 76.7 | -76.6
COC(=O)c1sccc1NC(=O)Nc1ccc(C(C)=O)cc1 | n | n | n | n | x | x
CCOC(=O)CC1C(=O)NCCN1C(=O)c1ccc(Cl)cc1 (centres undefined) | x | n | n | n | x | x
CS(=O)(=O)n1nc(OC(=O)c2cc(Br)ccc2Cl)cc1N | n | n | n | n | x | x
Cc1ccc(O)c(C(=O)c2cnn(C(=O)Cc3csc(C)n3)c2)c1 | n | n | n | n | 37 | -43
CC(C)C(=O)Nc1cccc(COc2cccc(CN(Cc3ccccc3)C(=O)OC(C)(C)C)c2)c1 | n | x | x | x | x | x
CCON1C(=O)CN(C(=O)OC)C1c1ccc(Cl)cc1Cl (centres undefined) | n | n | n | n | n | n
CN1CCN(C(=O)c2cc(=O)c3cc(Cl)cc(Cl)c3o2)CC1 | x | n | n | n | 43 | -42
CC(=O)c1ccc2c(c1)N(CCCN1CCC(CCO)CC1)c1ccccc1S2 | n | n | n | 9.08 | 46.3 | -48.8
SMILES | H9c2 TAG inh | CHT block | MIN6 prolif | CHT PAM | CHT act confirm | HEK293 MP dye
Cc1sc2nc3ccc(NCc4ccco4)nn3c(=O)c2c1C | n | n | n | 6.6 | 12 | -37
CNC(=O)Cn1c(C)cc(=O)c2cccc(C)c21 | n | n | n | 10.5 | 62.8 | -72.7
CCOc1ccccc1C(=O)Nc1cc2c(cc1N1CCCC1)n(CC)c(=O)n2CC | x | n | n | n | 51 | n
CCCCC[n+]1cccc2c3ccccc3ccc21 | n | n | n | 7.5 | 47 | -74
Cc1ccc(C(=O)NCC(c2ccco2)N2CCc3ccccc3C2)cc1 (centres undefined) | n | n | n | n | x | x
COc1ccc(/C=C/c2ccc3ccccc3[n+]2C)cc1OC | x | n | n | n | x | x
Cc1cc(NC(=O)CSc2ccc3nnc(-c4cccnc4)n3n2)no1 | n | n | n | 9.3 | 49 | -42
CCC(C)Sc1cc(-c2nc3ccc(C)cn3c2NCc2ccccc2)ccc1OC (centres undefined) | n | n | x | 7.7 | 22 | -25
CCOc1cccc2sc(N(CCN(C)C)C(=O)c3ccc4ccccc4c3)nc12 | x | n | n | 9.55 | 25.1 | -78.3
N#C/C(=N\Nc1c(Cl)cccc1Cl)C(=O)NN | n | n | n | 12 | 19.1 | -40.4
Nc1nonc1C(=O)NCCNCc1cc(Br)ccc1OCc1ccccc1F | n | n | n | n | 22 | n
CCCCCCCOC(=O)C[N+](C)(C)CCOC1CC2CCC1(C)C2(C)C (centres undefined) | n | x | x | x | x | x
O=C(NC1CCCc2c1cnn2-c1ccccc1F)c1ccncc1 (centres undefined) | n | x | x | x | x | x
Cc1cc(NCCCN(C)C)n2nc(-c3cccs3)cc2n1 | n | n | n | 13 | 39 | -89
c1cncc(-c2nc(NCC3CCCO3)c3ccccc3n2)c1 (centres undefined) | x | n | n | n | 22 | -33
O=C1/C(=C/c2ccccc2F)SC(=S)N1CC(=O)N1CCCCC1c1cccnc1 (centres undefined) | x | n | n | n | x | x
C[C@H](NC(=O)C(c1ccccc1)c1ccccc1)c1ccccc1 | x | n | n | 7.9 | n | n
COc1ccc(C2=NCCc3cc(OC)c(OC)cc32)cc1 | x | n | n | 7.5 | 27 | -92
CN(C)C(/C=C/Nc1ccc(Br)cc1)=C(C#N)C#N | n | n | n | 7.31 | 20.0 | -50.1
CCN(CC)CCNC(=S)Nc1ccc2nc(N3CCOCC3)cc(C)c2c1 | x | n | n | n | x | x
COc1cc(OC)c([N+](=O)[O-])cc1/C=N/NC(=O)c1ccncc1 | n | n | n | n | 37 | -38
O=C(c1cccc([N+](=O)[O-])c1)N1CCN(c2cccc(Cl)c2)CC1 | n | n | n | n | x | x
O=c1c2ccccc2[nH]c(=S)n1CCCN1CCN(c2ccccc2)CC1 | x | n | n | n | x | x
O=C(Nc1ccccc1C(=O)NCCCN1CCOCC1)c1cccc([N+](=O)[O-])c1 | n | n | n | 6.3 | 50 | -59
CCOC(=O)N1CCC(N2Cc3cccc(C(=O)Nc4ccc(F)cc4)c3C2=O)CC1 | n | n | n | n | x | x
CCCc1cc(=O)oc2cc(OCC(=O)NCCCn3ccnc3)ccc12 | x | n | n | n | 52 | -31
COc1ccc(/C=N/NC(=O)c2ccoc2C)cc1CN1CCN(c2ccc(F)cc2)CC1 | x | n | n | n | x | x
CN1CCN(C(=O)CSc2nc(-c3cccs3)cc(-c3cccs3)c2C#N)CC1 | n | n | x | n | x | x
O=C1CCC(=O)N1Cc1c(Cl)cccc1Cl | x | n | n | n | x | x

Screening data: PubChem BioAssay, several laboratories
